Compounds with a hit are over-represented: about 4.1% of the library has one in this group of screens.
DAX1 inh-1: NR0B1 (DAX1) inhibition; P51843; HEK293 Gal4-DAX1 luciferase reporter, luminescence; actives 0.99% (n = 340,000); inhibition, % at 6.75 µM;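 active means inhibition above the mean over all tested compounds plus 3 SD, cut at about 4.2% in these data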;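 further: 0% = DAX1-transfected cells with DMSO and 100% = empty-vector control cells with DMSO; inhibition shows as a rise in luminescence from relieved DAX1 repression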
hcDAF12 agonist: activators of H. contortus DAF-12 nuclear receptor. actives 1.4% (n = 370,000). activation, % at 6.8 µM. HEK293 hcDAF-12 lit1-tk-luc reporter, luminescence; 0% DMSO, 100% Δ7-dafachronic acid;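 active means activation above the mean of all tested compounds plus 3 SD, cut at about 5.5% in these data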;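 further: 100% = response to 3 µM Δ7-dafachronic acid high control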
DAX1 inh-2: inhibitors of DAX1 repression of SF-1 activated StAR promoter; inhibition, % at 6.8 µM; actives 1.1% (n = 370,000); HEK293T StAR-luciferase reporter, SF-1/DAX-1 repression relief;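 active means inhibition above the mean over all tested compounds plus 3 SD, cut at about 3.6% in these data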;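 further: 0% = DAX-1 cells with DMSO and 100% = cells lacking DAX-1 with DMSO; higher inhibition means more luminescence from relief of DAX-1 repression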
ssDAF-12 act: S. stercoralis DAF-12 activation, primary screen; HEK293 ssDAF-12/GRIP1 lit1-tk-luc reporter, luminescence; % of 3 µM dafachronic acid response; activation, % at 6.8 µM; actives 1% (n = 370,000);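 active means activation above the mean over all tested compounds plus 3 SD, cut at about 0.9% in these data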;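 further: 0% = DMSO-only wells and 100% = 3 µM delta7-dafachronic acid wells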
hgDAF12 agonist: agonists of H. glycines DAF-12 nuclear receptor; activation, % at 6.8 µM; AID 687014; HEK293 GAL4-hgDAF12 UAS-luciferase reporter, agonist luminescence; normalized to butyrate control; actives 1.8% (n = 370,000);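 active means activation above a cutoff set at the mean of all screened compounds plus 3 SD, cut at about 10% in these data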;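 further: 0% = DMSO wells and 100% = sodium butyrate wells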
LXR ag: LXR-beta agonism as hcDAF-12 counter-screen. shares compounds with hcDAF12 agonist. activation, % at 6.8 µM. HEK293 Gal4-LXR tk-luc reporter, luminescence, 24 h; normalized: DMSO 0%, positive control 100%. AID 743027. 3,400 tested, under 10 active;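 active means mean percent activation of the reporter above a cutoff set as the average over tested compounds plus their standard deviation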
Target sequence (P55055 whole entry, looked up, the tested form may be a part): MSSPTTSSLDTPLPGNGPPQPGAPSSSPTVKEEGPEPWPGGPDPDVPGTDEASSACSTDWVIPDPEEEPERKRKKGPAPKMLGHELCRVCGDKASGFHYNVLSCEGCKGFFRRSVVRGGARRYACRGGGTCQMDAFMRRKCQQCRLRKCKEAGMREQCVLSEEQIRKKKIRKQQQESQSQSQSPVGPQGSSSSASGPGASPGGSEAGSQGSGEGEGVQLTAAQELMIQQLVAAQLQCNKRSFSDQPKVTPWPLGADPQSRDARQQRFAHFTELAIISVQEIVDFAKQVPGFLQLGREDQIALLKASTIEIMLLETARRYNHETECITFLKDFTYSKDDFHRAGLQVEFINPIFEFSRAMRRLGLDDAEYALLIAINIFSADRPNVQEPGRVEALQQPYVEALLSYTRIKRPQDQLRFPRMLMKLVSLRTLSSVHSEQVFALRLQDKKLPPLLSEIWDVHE
hcDAF12 conf: hcDAF-12 agonism, confirmation assay. shares compounds with hcDAF12 agonist. activation, % at 6.8 µM. actives 61% (n = 3,400). HEK293 hcDAF-12 lit1-tk-luc reporter, luminescence; % of Δ7-dafachronic acid response;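 active means mean activation across triplicate tests above the threshold derived from the earlier primary screen, cut at about 5.5% in these data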;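 further: 0% = DMSO only wells and 100% = 3 µM Δ7-dafachronic acid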
Starred values were filed as active, the others as inactive; x = no result shown.

SMILES	DAX1 inh-1	hcDAF12 agonist	DAX1 inh-2	ssDAF-12 act	hgDAF12 agonist	LXR ag	hcDAF12 conf
Cc1ccc(NC(=O)c2c(C)noc2C)cc1	1	0	0	-1	-2	x	x
C=CCc1ccccc1OCC(O)CNC1CCCC1 (stereo unspecified)	0	7.2*	0	-1	-3	0	0
Clc1ccc2oc3c(Cl)ncnc3c2c1	-1	8.0*	0	-1	1	0	4
O=C(c1ccc(CNc2c(NC3CCCCC3)c(=O)c2=O)cc1)N1CCc2ccccc21	1	7.4*	0	1.1*	8	0	1
Cc1cc(C)cc(NC(=O)c2ccccc2CC[N+](=O)[O-])c1	-1	-1	0	-1	-1	x	x
CCOc1ccccc1NC(=O)CSc1nc2ccccc2nc1N1CCCC1	0	8.0*	-1	1.5*	3	0	3
COc1ccc(C(C#N)N2N=C(c3ccccc3)CC2c2ccccc2)cc1OC (stereo unspecified)	2	8.7*	2	0	7	0	2
O=[N+]([O-])c1cccc2ccc(/C=C/c3ccc(C(F)(F)F)cc3)nc12	0	7.6*	0	0	2	0	2
COc1ccc(OC)c(Nc2ccc(C(=O)O)cc2[N+](=O)[O-])c1	0	8.4*	-1	0	2	0	2
Cc1csc(=O)n1CC(=O)OCC(=O)Nc1cc(Cl)ccc1[N+](=O)[O-]	0	7.3*	0	0	1	0	5
COc1ccc(Cn2nnc(C(=O)Nc3ccc4c(c3)OCCO4)c2N)cc1Br	-1	-1	-4	-1	3	x	x
COc1ccc(Cl)cc1/C=C/c1ccc2cccc(O)c2n1	0	7.7*	-1	0	6	0	3
CC(Oc1ccc(C(=O)NCCc2ccccc2)cc1)C(=O)O (stereo unspecified)	2	0	0	-1	-3	x	x
CS(=O)(=O)c1ccc(-c2cccc(NC(=O)c3ccc(Br)o3)c2)nn1	-1	-1	-2	0	-2	x	x
Cc1nc2cc(C(=O)N3CCN(C(=O)C(Cl)Cl)CC3)ccc2n1C1CCCC1	x	1	-3	-1	-2	x	x
Cc1nnc(NC(=O)CSc2ccc(-c3ccc(Cl)cc3)nn2)s1	0	1	0	-2	3	x	x
Cc1cc(C)c(C(=O)Nc2ccc3c(c2)OCCO3)c(C)c1	1	2	2	-1	5	x	x
Cc1ccc(C(=O)COC(=O)c2cccs2)cc1	2	7.0*	4.5*	1	9	1	5
O=C(CSc1nnc(-c2ccncc2)n1Cc1ccco1)Nc1ccccc1Cl	1	-2	0	-1	-1	x	x
Cc1cccc(NC(=O)c2c(C)nc3ccccn23)c1	-1	-1	1	-1	3	x	x
Cn1ccc(C(=O)N/N=C/c2c[nH]c3ccccc23)n1	2	12*	0	0.9*	8	0	5
COCCNC(=S)NNc1ccccc1[N+](=O)[O-]	0	8.7*	-1	0	2	0	5
FC(F)(F)c1nc2cc3nc4ccccc4[nH]c3cc2n1	3	7.6*	0	0	2	1	4
Nn1cnc2scc(-c3ccc(Cl)cc3)c2c1=O	1	6.9*	0	1.7*	9	0	1
c1cnc2c(OCc3nc4ccccc4[nH]3)cccc2c1	2	11*	2	1.2*	8	1	9.6*
SMILES	DAX1 inh-1	hcDAF12 agonist	DAX1 inh-2	ssDAF-12 act	hgDAF12 agonist	LXR ag	hcDAF12 conf
CSc1nc(-c2ccc(C)cc2)nc(N)c1C#N	3	8.5*	1	2.2*	4	1	7.8*
CCOc1ccc(N2C(=O)C(=O)/C(=C(/O)c3ccccc3)C2c2ccccc2[N+](=O)[O-])cc1 (stereo unspecified)	0	9.4*	1	1.3*	2	0	3
CC(=O)N1C(=O)/C(=C2\SC(=S)N(c3c(C)n(C)n(-c4ccccc4)c3=O)C2=O)c2ccccc21	1	9.3*	0	1.2*	1	0	0
C[C@@H]1CN([C@H](C)CO)C(=O)c2cc(NS(=O)(=O)c3ccccc3)ccc2O[C@@H](C)CCCCO[C@@H]1CN(C)Cc1ccc(Cl)c(Cl)c1	x	6.7*	0	-1	-2	0	1
Cc1c(C(=O)NCc2ccc3c(c2)OCCO3)sc(=O)n1Cc1ccc(C(=O)N(C)C)cc1	x	-2	-1	-2	-2	x	x
O=C/C(=C\Nc1ccccn1)c1nc2cc(Cl)ccc2o1	2	6.8*	1	0.9*	2	0	4
Cc1ccc2nc(C3CCCCC3)c(Cc3cccc(F)c3)n2c1	x	-3	0	-1	0	x	x
Cc1oc(-c2ccccc2)nc1C(=O)Nc1nccs1	2	8.7*	2	1	6	1	8.5*
CN1CCCCC(NC(=O)COCc2ccccc2)C1=O (stereo unspecified)	x	-1	0	-1	1	x	x
COc1ccc(/C=C/C(=O)C2C(=O)C=C(C)OC2=O)cc1O (stereo unspecified)	1	13*	0	1.6*	6	0	3
CC(=O)Nc1cccc(-c2ccnc3c2CC(C)(C(=O)NCCC(F)(F)F)O3)c1 (stereo unspecified)	x	-1	-3	-1	2	x	x
CCc1nc2oc3ccccc3c(=O)c2c(=O)n1CCOC	1	3	1	0	0	x	x
Nc1nn(-c2ccccc2)c(N)c1N=Nc1ccc2c(c1)OCO2	-1	8.4*	2	0	20*	2	6.5*
COc1ccc(OC)c(NC(=O)COC(=O)CNC(=O)c2ccc(OC)c(OC)c2)c1	0	-1	0	-1	3	x	x
Cc1ccc(C(=O)C[n+]2ccc3ccccc3c2)cc1	2	6.7*	1	1.3*	7	0	5
CN(C(=O)COC(=O)C(C)(C)Oc1ccc(Cl)cc1)c1c(N)n(Cc2ccccc2)c(=O)[nH]c1=O	-1	0	0	-1	-1	x	x

Bioassay records: PubChem, The Scripps Research Institute Molecular Screening Center
